Screening data (PubChem)
APOBEC3G inh = inhibitors of human APOBEC3G DNA deaminase. recombinant A3G, ssDNA deamination FAM/TAMRA fluorescence. inhibition, % at 20 µM. 330,000 compounds, 0.28% hits. AID 493012;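 active means inhibition of at least 40% at 20 µM, with no more than 30% in the related APOBEC3A deaminase screen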;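 further: plate controls were DMSO wells with A3G for no effect and wells lacking A3G enzyme for full effect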
Target sequence (Q9HC16 whole entry, looked up): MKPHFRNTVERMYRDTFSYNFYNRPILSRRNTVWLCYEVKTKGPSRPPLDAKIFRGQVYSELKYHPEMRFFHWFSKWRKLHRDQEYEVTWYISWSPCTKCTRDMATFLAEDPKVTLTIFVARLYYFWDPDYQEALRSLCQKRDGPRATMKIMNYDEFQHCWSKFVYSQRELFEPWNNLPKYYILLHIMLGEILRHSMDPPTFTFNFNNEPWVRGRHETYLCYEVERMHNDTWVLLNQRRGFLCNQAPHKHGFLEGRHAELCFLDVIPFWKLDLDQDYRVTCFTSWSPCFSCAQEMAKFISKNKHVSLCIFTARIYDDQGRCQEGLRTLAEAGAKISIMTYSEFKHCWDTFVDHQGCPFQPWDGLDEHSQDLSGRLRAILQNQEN
NPR1 activator = GC-A (human) enzyme activation; HEK293 GC-A cells, cGMP TR-FRET, EC30 ANP; 0% at EC30 ANP, 100% saturating ANP; AID 1671463; P16066; activation, % at 10 µM; 370,000 compounds, 0.14% hits; in the data active means activation above about 40%
APOBEC3A inh = human APOBEC3A DNA deaminase inhibition | inhibition, % at 20 µM | AID 493011 | 330,000 compounds, 0.41% hits | P31941 | recombinant A3A, FAM/TAMRA ssDNA deamination fluorescence;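 active means at least 40% inhibition at 20 µM here, with at most 30% in a related deaminase screen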;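 further: plate controls were A3A with DMSO for no effect and wells lacking A3A enzyme for full effect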
Neddyl block = blocks human cullin neddylation; AID 651699; TR-FRET cullin neddylation, biochemical; 360,000 compounds, 0.58% hits; inhibition, % at 25 µM; P61081+Q13564; in the data active means inhibition above about 36%
PfG6PD inh = PfG6PD (Plasmodium falciparum) enzyme inhibition; PfGluPho enzyme, NADPH resazurin-diaphorase fluorescence; inhibition, % at 20 µM; 350,000 compounds, 0.78% hits; AID 504690;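 active means inhibition reaching at least a set limit at 20 µM in the primary screen, cut at about 59% in these data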;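 further: 0% = DMSO wells with substrate and 100% = DMSO wells lacking glucose-6-phosphate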
GC-B act = GC-B (human) receptor activation; activation, % at 10 µM; AID 1920062; P20594; 370,000 compounds, 0.11% hits; HEK293-GC-B cells, CNP EC30, cGMP TR-FRET; 0% at EC30 CNP, 100% saturating CNP;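 active means activation at 10 µM reaching about 35% in either raw or pattern-adjusted values, limit read from the data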
A3A conf = confirmation of human APOBEC3A DNA deaminase inhibitors; shares compounds with APOBEC3A inh; recombinant A3A, ssDNA deaminase UDG fluorescence assay; inhibition, % at 20 µM; 1,400 compounds, 63% hits;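 active means inhibition reaching a set limit, 80% of the first screen's cutoff, at 20 µM in any replicate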;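 further: plate controls were DMSO wells with A3A for no effect and wells lacking A3A enzyme for full effect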
UDG A3A counter = inhibits UDG, flagging false APOBEC3A inhibitors; UDG counterscreen, FAM/TAMRA uracil oligo fluorescence; shares compounds with APOBEC3A inh; 1,000 tested, under 10 active; inhibition, % at 20 µM; call rule not given here
Active calls of the source: *; x = not tested or not shown. An excerpt weighted towards active compounds, which were near 2% of everything screened.

SMILES | APOBEC3G inh | NPR1 activator | APOBEC3A inh | Neddyl block | PfG6PD inh | GC-B act | A3A conf | UDG A3A counter
O=C(/C=C/c1ccco1)N1CCN(S(=O)(=O)c2cccc([N+](=O)[O-])c2)CC1 | 23 | 0 | 65* | -7 | 7 | -5 | 62* | 4
Cc1ccc(NC(=O)CN(C)CC(=O)Nc2ccc(F)c(Cl)c2)cc1 | 16 | 4 | 61* | 6 | 4 | -5 | 4 | x
CCOc1ccc(N(CC(=O)Nc2ccc(C)c(C)c2)S(C)(=O)=O)cc1 | 3 | 1 | 46* | -1 | 5 | 3 | 2 | x
C=CCNC(=O)c1ccccc1NC(=O)c1ccccc1N(C)S(C)(=O)=O | 5 | -1 | 44* | -3 | 13 | 4 | 4 | x
CCCCCCN1CCS(=O)(=O)N(Cc2ccc(C)cc2)C(C(=O)OC)C1 (configuration not stated) | x | -1 | x | x | x | -3 | x | x
COc1cc(NC(=O)C2CCCN(S(=O)(=O)c3ccc(C)c(C)c3)C2)cc(OC)c1 (configuration not stated) | x | -7 | x | x | x | -10 | x | x
Cc1[nH]c2ccccc2c1CC(=O)Nc1ccc(Nc2cccnc2)c(-c2ccc(OC(F)(F)F)cc2)c1 | x | -3 | x | x | x | -1 | x | x
COC(=O)c1ccc2nc(-c3ccccc3)c(Cc3ccccc3)n2c1 | x | 20 | x | x | x | 27 | x | x
C[C@H]1[C@@H](OC(=O)NCc2ccc(Cl)c(Cl)c2)CC[C@@]23CCCN2C(=O)CCC[C@@H]13 | x | -9 | x | x | x | -10 | x | x
O=[N+]([O-])c1ccc(C[n+]2cccc3ccccc32)cc1 | 3 | 1 | 43* | -36 | 4 | 2 | 53* | -2
O=C(C=Cc1ccccc1Cl)c1ccccc1 | x | -4 | x | -5 | 13 | 0 | x | x
CCCCCCCCN1C(=O)[C@@H](CC(=O)NCCC(C)C)C[C@@]2(C(=O)OC)C1=C[C@H](COCc1ccccc1)O[C@@H]2C | x | 1 | x | x | x | -4 | x | x
COc1cc(/C=C/c2cc[n+](C)cc2)ccc1OCC(=O)Nc1ccccc1 | 8 | -1 | 66* | -8 | 5 | 2 | 79* | 3
COc1ccc(S[C@]2(C(=O)N3CCN(c4ncccn4)CC3)CC(=O)N(C(=O)c3ccccc3)[C@@H]2c2ccc(OC)cc2)cc1 | x | 0 | x | x | x | 0 | x | x
COc1ccc(CNS(=O)(=O)CC2NCCc3ccccc32)cc1 (configuration not stated) | x | -5 | x | x | x | -1 | x | x
C[n+]1ccc(/C=C/c2c[nH]c3ccc(F)cc23)cc1 | 12 | -16 | 49* | -51 | -7 | -10 | 45* | x
COc1ccc(C[N+]2=C(N)NC3=C4CCCCC4n4c(=O)n(-c5ccccc5)c(=O)n4C3C2)c(OC)c1 (configuration not stated) | x | -33 | x | x | x | -24 | x | x
CC(C)CC[n+]1ccccc1/C=C/c1ccc(N(C)C)cc1 | -13 | -16 | 56* | -43 | -2 | -16 | 54* | -4
COc1ccc2nc(NC(=O)Cn3cnc4ccccc4c3=O)sc2c1 | 12 | 5 | 43* | -63 | -6 | 0 | 3 | x
O=c1ccc(S(=O)(=O)N2CCCC2)c[nH]1 | -5 | -2 | -2 | -10 | -6 | -5 | x | x
COCCN(C(=O)c1cc(-c2ccco2)nc2ccccc12)c1c(N)n(Cc2ccccc2)c(=O)[nH]c1=O | 25 | 0 | 46* | -11 | 4 | 5 | 32* | -4
COc1ccc(C(C(=O)NCCC(C)C)N(CCO)C(=O)c2snc(C(N)=O)c2N)cc1 (configuration not stated) | 0 | -7 | 77* | 25 | 4 | -5 | -1 | x
CC(=O)c1ccc2c3c(cccc13)C(=O)N(c1c(C)nn(C)c1C)C2=O | 28 | -2 | 48* | -43 | 1 | 2 | 4 | x
O=C(NC1CCCCN(Cc2cccc(C(F)(F)F)c2)C1=O)c1cccc(C(F)(F)F)c1 (configuration not stated) | x | -1 | x | x | x | 1 | x | x
CCC(C)OC(=O)C[N+](C)(C)CCOC1CC2CCC1(C)C2(C)C (configuration not stated) | -3 | 4 | 1 | -7 | 7 | 10 | x | x
